Data on 23 sequences can be found in article PMC5892938, “SARNAclust: Semi-automatic detection of RNA protein binding motifs from immunoprecipitation data”.

In all, about 11,000 sequences were measured (“log2 fold change”: median about 0.00022, highest 2% from about 0.34 on). Some of the results follow.

The target in this experiment is GST-SBP-SLBP (stem-loop binding protein) (Homo sapiens, UniProt Q14493 1-270). The experiment can be described thus: targeted RNA Bind-n-Seq; RBNS binding buffer: 25 mM Tris pH 7.5, 150 mM KCl, 3 mM MgCl2, 0.1% Tween, 0.5 mg/mL BSA, 1 mM DTT; 27 nM protein, 750 pM RNA pool; temperature not stated; high values mean tight binding. Particulars: protein: recombinant; tags: N-terminal GST and SBP (pGEX6P1-SBP); structured_RNA. In a few lines: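 A designed RNA oligo pool, transcribed with T7, was present at 750 pM and incubated in RBNS binding buffer with 27 nM of GST-SBP-tagged protein that had been expressed in Rosetta(DE3) pLysS E. coli and purified with glutathione. After reverse transcription with a 10-nucleotide barcoded primer and PCR, the bound RNA was sequenced as 200-cycle paired-end reads on a MiSeq. Each sequence's binding signal is the DEseq binary-logarithm fold change in read counts, computed after joining reads with FLASH, aligning with HISAT2 and collapsing by barcode.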
Turning to “GGUCACGUCUCAAUCAACUCUAUUUCCAGGGAAAUCCCUGGCUUAUUCAACAGCUCGCAGUCAAG”, the binding signal was found to be 0.488 ± 0.245 log2 fold change.

Regarding “GGUCACGUCUCAAUCAACUCAUUCCCCAGGGAAAUCCCUGGCUUAUUCAACAGCUCGCAGUCAAG”, the binding signal was found to be 0.349 ± 0.307 log2 fold change.

Take “GGUCACGUCUCAAUCAACUCUAUUUCCAGGGAAAUCCCUGGCUAACUCAACAGCUCGCAGUCAAG”: the binding signal was found to be 0.335 ± 0.258 log2 fold change.

For “GGUCACGUCUCAAUCAACUCAUCUCCCAGGGAAAUCCCUGGCUUAUUCAACAGCUCGCAGUCAAG”, the binding signal turned out to be 0.417 ± 0.302 log2 fold change.

Take “GGUCACGUCUCAAUCAACUCAAUCCCCAGGGAAAUCCCUGGCAUUCUCAACAGCUCGCAGUCAAG”: the binding signal stood at 0.318 ± 0.264 log2 fold change.

For the sequence “GGUCACGUCUCAAUCAACUCCCAAAGGUUUUUUUAAGAGCCACCCAUCAACAGCUCGCAGUCAAG”, the binding signal was found to be 0.54 ± 0.157 log2 fold change.

As to “GGUCACGUCUCAAUCAACUCCCAAAGGUUUUUUUUAGAACCACCCAUCAACAGCUCGCAGUCAAG”, the binding signal was 0.338 ± 0.169 log2 fold change.

With “GGUCACGUCUCAAUCAACUCCCAAAGGUUUUUUUUAGAGCCACCCAUCAACAGCUCGCAGUCAAG”, the binding signal worked out at 0.324 ± 0.158 log2 fold change.

As for “GGUCACGUCUCAAUCAACUCCCAAAGGCUUUUCUUAGAGCCACCCAUCAACAGCUCGCAGUCAAG”, the binding signal came to 0.496 ± 0.164 log2 fold change.

For “GGUCACGUCUCAAUCAACUCCCAAAGGUUUUUCUCAGAACCACCCAUCAACAGCUCGCAGUCAAG”, the binding signal worked out at 0.402 ± 0.178 log2 fold change.

With “GGUCACGUCUCAAUCAACUCAUCCCCAGGAGUUUACUCCUGUUUAGUCAACAGCUCGCAGUCAAG”, the binding signal stood at 0.458 ± 0.228 log2 fold change.

Turning to “GGUCACGUCUCAAUCAACUCAAUCCCAGGAGUUUUCUCCUGUAAAGUCAACAGCUCGCAGUCAAG”, the binding signal came out at 0.317 ± 0.231 log2 fold change.

Consider “GGUCACGUCUCAAUCAACUCUAUCCCAGGAGUUUACUCCUGUUUUCUCAACAGCUCGCAGUCAAG”, for which the binding signal is 0.399 ± 0.223 log2 fold change.

Turning to “GGUCACGUCUCAAUCAACUCAAUCCCAGGAGUUUCCUCCUGCUAACUCAACAGCUCGCAGUCAAG”, the binding signal turned out to be 0.303 ± 0.231 log2 fold change.

Consider “GGUCACGUCUCAAUCAACUCUAUCCCAGGAGUUUCCUCCUGCAUACUCAACAGCUCGCAGUCAAG”, for which the binding signal came to 0.312 ± 0.201 log2 fold change.

As to “GGUCACGUCUCAAUCAACUCAUCCUCAGGAGUUUCCUCCUGUUAAGUCAACAGCUCGCAGUCAAG”, the binding signal worked out at 0.328 ± 0.204 log2 fold change.

With “GGUCACGUCUCAAUCAACUCUAGUCCAGGAGUUUUCUCCUGUUAAUUCAACAGCUCGCAGUCAAG”, the binding signal came out at 0.331 ± 0.217 log2 fold change.

In the case of “GGUCACGUCUCAAUCAACUCAUUCCCAGGAGUUUACUCCUGCUAACUCAACAGCUCGCAGUCAAG”, the binding signal was 0.364 ± 0.234 log2 fold change.

Take “GGUCACGUCUCAAUCAACUCUUUCCCAGGAGUUUUCUCCUGUUAUGUCAACAGCUCGCAGUCAAG”: the binding signal is 0.376 ± 0.182 log2 fold change.

Regarding “GGUCACGUCUCAAUCAACUCAUCGUCAGGAGUUUACUCCUGCUAACUCAACAGCUCGCAGUCAAG”, the binding signal worked out at 0.304 ± 0.246 log2 fold change.

Take “GGUCACGUCUCAAUCAACUCAGUCUCAGGAGUUUACUCCUGCUUAUUCAACAGCUCGCAGUCAAG”: the binding signal worked out at 0.314 ± 0.242 log2 fold change.

On to “GGUCACGUCUCAAUCAACUCAUCUUCAGGAGUUUACUCCUGCUUAGUCAACAGCUCGCAGUCAAG”, for which the binding signal amounted to 0.342 ± 0.198 log2 fold change.

In the case of “GGUCACGUCUCAAUCAACUCAUCCUCAGGAGUUUACUCCUGCUUACUCAACAGCUCGCAGUCAAG”, the binding signal amounted to 0.315 ± 0.216 log2 fold change.
